Assays:
Type in all cases: functional
[1] = tested on: Plasmodium falciparum; experiment: GSK_TCMDC: Inhibition of Plasmodium falciparum 3D7 in whole red blood cells, using parasite LDH activity as an index of growth. Test compounds present at 2uM
[2] = tested on: Plasmodium falciparum; experiment: GSK_TCMDC: Inhibition of Plasmodium falciparum Dd2 in whole red blood cells, using parasite LDH activity as an index of growth. Test compounds present at 2uM
[3] = tested on: HepG2; experiment: GSK_TCMDC: Percent inhibition of human HepG2 cell line. Test compounds present at 10uM.

SMILES	Inhibition [1] [%]	Inhibition [2] [%]	Inhibition [3] [%]
N#Cc1ccnc(-c2ccc(CNC3CCN(CC4Cn5c(=O)ccc6ccc(F)c4c65)CC3)cc2)c1.O=C(O)C(F)(F)F (stereo not drawn)	88	41	24
CCOC(=O)c1[nH]c2ccc(F)cc2c1NC(=O)CN1CCN(c2cccc(C(F)(F)F)c2)CC1	96	90	12
O=C(Nc1ccc(Cl)cc1)Nc1ccc(-c2ccc(-c3nc4ccccc4[nH]3)cc2)cc1	100	99	47
CN(C)CCOc1ccc(-n2c(-c3nonc3N)nc3cncc(-c4ccc(F)cc4)c32)cc1	97	7	10
Cc1cc(NCCCCCCCCNc2cc(C)nc3ccccc23)c2ccccc2n1.Cl	100	0	59
OCC1CCN(Cc2cccc(C#Cc3cc4ncnc(Nc5ccc(OCc6cccc(F)c6)c(Cl)c5)c4s3)n2)CC1	99	95	41
Cc1cccc(-c2cccc(CNc3nc(NCCc4ccc(O)cc4)nc(N4CCNCC4)n3)c2)c1.O=C(O)C(F)(F)F	84	0	50
Fc1ccc2[nH]c(-c3cccc(-c4ccc(CN5CCC(CCN6CCCCC6)CC5)cc4)c3)nc2c1.O=C(O)C(F)(F)F	100	100	91
O=C(/C=C/c1ccc(Cl)c(Cl)c1)NCCCCCN1CCC(C(=O)Nc2ccc3c(c2)OCO3)CC1	92	0	18
CC(C)(CNC(=O)[C@@H]1CCCN(CCOc2ccc(F)c(F)c2)C1)c1nc(-c2ccc(Cl)c(O)c2)c(-c2ccncc2)[nH]1.Cl	100	77	72
O=C(NC1CCN(c2ccnc3ccccc23)C1)c1cccc(C(F)(F)F)c1.O=C(O)C(F)(F)F (stereo not drawn)	94	86	28
N#CC(c1cccc(Cl)c1)c1ccc2c(C(F)(F)F)cc(C(F)(F)F)nc2n1 (stereo not drawn)	96	97	52
CCCCCCCc1c2c(C)c(C(=O)OCC)nc-2cc2n1CC(C)=C2C.Cl	89	10	11
COc1cc(C)nc2ccc(NC(=O)c3cc(C(F)(F)F)cc(C(F)(F)F)c3)cc12.Cl	100	99	16
CC[C@@]1(O)C(=O)OCc2c1cc1n(c2=O)Cc2c-1nc1cc3c(cc1c2CN1CCN(C)CC1)OCCO3.Cl	98	97	79
COc1ccc(NC(=O)N2CCCN(CCCCCNC(=O)/C=C/c3ccc(C(F)(F)F)cc3)CC2)cc1Cl	93	0	21
Cc1[nH]n(-c2cccc(C(F)(F)F)c2)c(=O)c1-c1ccc(Cl)cc1	98	25	7
Br.CC1(C)NC(N)=NC(=N)N1OCCCOc1c(Cl)cc(Cl)cc1Cl	94	97	65
CN(C)c1ccc(-c2ccc(C(=O)NC3CCN(Cc4cccc(C(F)(F)F)c4)CC3)s2)cc1.O=C(O)C(F)(F)F	96	77	35
CCCCNCc1ccc(-c2nc(CN(C(=O)Nc3cc([N+](=O)[O-])ccc3F)C3Cc4ccccc4C3)cs2)cc1.O=C(O)C(F)(F)F	87	13	15
CC(=O)N(Cc1ccc(CC(C)NCCc2cccc(Cl)c2)cc1)Cc1ccc(CC(C)NCCc2cccc(Cl)c2)cc1 (stereo not drawn)	100	94	98
Cc1nnc2c(NC(=O)NC3CCCC3)cc3cc(-c4ccc(CN5CCN(C)CC5)cc4)ccc3n12	99	91	100
CN1CCCC(CN2CCN(Cc3cccc(-c4ccc(-c5nc6ccccc6[nH]5)s4)c3)CC2)C1.O=C(O)C(F)(F)F (stereo not drawn)	99	99	52
CCc1c(C)nc2nc(Cc3cccc(F)c3)nn2c1N1CCN(c2ccccn2)CC1	100	98	0
CCOc1cc(-c2nnc3[nH]c(=O)n(C)c(=O)c3n2)ccc1OC(C)C	97	86	15
CC(C)CCN1CCCN(Cc2ccc(C(=O)Nc3ccc(F)c(F)c3)cc2)CC1.O=C(O)C(F)(F)F	88	27	36
